Measured values reported in PubChem BioAssay (NCI).
Compounds without any hit were thinned out: in the full panel of roughly 83,000, 20% have a hit.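 Growth was measured after 48 h exposure to one concentration of compound in 96-well plates. Values under 10 count as active.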 Activity calls are given as the source filed them.

What follows are compounds tested on HL-60(TB) leukemia (assay: NCI-60 one-dose screen, 48 h (100 = growth as untreated, 0 = no growth, -100 = all killed)). Conditions: 10 µM unless noted.

SMILES	growth
CC(=O)NS(=O)(=O)c1ccc(NC(=O)CSC2=NC(c3ccccc3)C(C(C)=O)=C(C)N2)cc1 (stereo not given)	97.4% (inactive)
COc1cc2oc(-c3cccc(C(=O)Nc4cccc([N+](=O)[O-])c4)c3)cc(=O)c2c(OC)c1OC	101% (inactive)
O=C(O)CCCCCCCCCCN1C(=O)/C(=C/c2cnc(-c3ccc(Cl)cc3)s2)SC1=S	33.7% (inactive)
O=C(c1ccc(O)cc1)C1[C@H](c2ccc(Cl)cc2)[C@@H](c2ccccc2)NC12C(=O)Nc1ccccc12 (stereo not given in full)	-33.3% (active)
COc1ccc2[nH]c(=O)c(CSc3ccccc3Nc3nccc(-c4ccc(Cl)cc4)n3)cc2c1	23.2% (inactive)
COc1cc(NC(=O)C(C)C)ccc1C(=O)NC(=S)Nc1ccc(S(N)(=O)=O)cc1	92.5% (inactive)
COc1ccc(Nc2nnc(-c3c[nH]c4ccccc34)o2)cc1	29.8% (inactive)
Cn1cc(NC(=O)c2cc(NC(=O)c3ccc(C#Cc4ccccc4)cc3)cn2C)cc1C(=O)NCCCN1CCOCC1	-67% (active)
N#Cc1c(-c2ccc(F)cc2)nc(SCc2ccc(F)cc2)nc1N1CCOCC1	85% (inactive)
CSc1ccc(NC(=O)c2ccc3nn(/C(C#N)=C/c4ccccn4)nc3c2)cc1	-18.9% (active)
N#Cc1c(-c2cccc(O)c2O)cc(-c2ccc3ccccc3c2)[nH]c1=O	56.6% (inactive)
COc1ccc(Nc2ncnc3sc4c(c23)CCN(Cc2ccccc2)C4)cc1	68.2% (inactive)
O=C(Cn1c2c(sc1=O)[C@H]1[C@@H](O)[C@@H](O)[C@H](O)[C@@H]1CS2)N1CCOCC1	109% (inactive)
OCNc1ccc(-n2cnc3cc(-c4ccc(O)cc4)ccc32)cc1C(F)(F)F	-2.45% (active)
C[C@@H]1[C@H]2C[C@@H](C[C@H]1NCc1nc3ccccc3n1C1CCCCCC1)C2(C)C	15% (inactive)
Nc1nnc(-c2c[nH]c3ncc(Br)cc23)c(-c2c[nH]c3ccc(F)cc23)n1	-0.929% (active)
CCNCCCn1c2c(c3cc(OC)c(OC)cc3c1=O)C(=O)c1cc3c(nc1-2)OCO3	55.1% (inactive)

SMILES	growth
COC1=C[C@@]23CCC(=O)N2CCc2cc4c(cc2[C@H]3[C@H]1OC(=O)C(C)(C)O)OCO4	87% (inactive)
Cc1ccc(C(C(=O)NC2CCCCC2)N(Cc2ccccc2Cl)C(=O)c2ccc(CN3CCOCC3)o2)o1 (stereo not given)	84.6% (inactive)
Nc1nc(-c2ccccc2)c(N=Nc2ccc([N+](=O)[O-])cc2Cl)s1	98.1% (inactive)
O=C(NO)c1ccc(Cn2ccc3c(NCc4ccccc4)ncnc32)cc1	-16% (active)
Cc1ccc(C(=O)Nc2cc(-n3ccnc3C)cc(C(F)(F)F)c2)cc1C#Cc1cnc2cccnn12	-28.8% (active)
COc1ccc2cc([C@H](C)C(=O)NCc3ccccc3)ccc2c1	5.91% (active)
Cc1ccn2c(C(=O)c3ccccc3)cc(-c3cc(-c4ccc(N(C)C)cc4)c(C#N)c(N)n3)c2c1	95.1% (inactive)
COc1ccc(-c2cc(C(=O)N=Nc3c(O)[nH]c4ccc(Cl)cc34)c3ccccc3n2)cc1OC	109% (inactive)
Cc1cccc(-c2nc(Nc3ccccc3C(=O)O)c3ccccc3n2)c1	39.4% (inactive)
C/C(=C\c1ccc(O)cc1O)c1ccc2ccc(O)cc2[o+]1	63.2% (inactive)
CCCn1c(=O)c2[nH]c(-c3ccc(OCc4nc5ccc(C)cc5[nH]4)cc3)nc2n(CCC)c1=O	4.56% (active)
Fc1cccc(CNc2nc(SCCN3CCOCC3)nc3c2cnn3CC(Cl)c2ccc(Br)cc2)c1 (stereo not given)	-23.6% (active)
O=C(Nc1ccc(OCC(=O)c2ccc(Cl)cc2)cc1)Nc1ccc(Cl)c(C(F)(F)F)c1	12.5% (inactive)
Nc1cccnc1/C=N/NC(=S)NCCNC(=O)c1ccc(-n2nc(-c3ccccc3O)nc2-c2ccccc2O)cc1	-8.62% (active)
COc1cc2c(c(OC)c1OC)C(=O)CC(c1cccc(NC(=O)c3cc(NC(=O)[C@@H](N)CO)ccc3C)c1)O2 (stereo not given in full)	101% (inactive)
Cc1ccc(-c2cc(C(=O)N=Nc3c(O)[nH]c4ccc(Br)cc34)c3ccccc3n2)cc1	15.8% (inactive)

These compounds were tested on MDA-MB-468 breast in the same assay as above. Conditions: 10 µM unless noted.

SMILES	growth
C[N+]12CCC34C5=CC(=O)C(=O)C=C5[N+]5(C)C(=O)CC6OCC=C(C1)C(CC32)C6C45 (stereo not given)	99.9% (inactive)
O=C(N/N=C/c1ccc(N(CCCl)CCCl)cc1)c1cccc2ccccc12	56.2% (inactive)
O=C1C2CC=CCC2C(=O)N1SC(Cl)(Cl)Cl (stereo not given)	103% (inactive)
Cc1cc(NC(=O)NCCCOc2ccc(N3C(N)=NC(N)=NC3(C)C)cc2Cl)ccc1S(=O)(=O)F	7.83% (active)
COc1ccc(C2=N[C@@H](Cc3ccccc3)C(=O)Nc3ccsc32)cc1	8.23% (active)
COC(=O)[C@@]1(C)CC[C@]2(C)CC[C@]3(C)C4=CC(=O)c5c(cc(O)c(O)c5C)[C@]4(C)CC[C@@]3(C)[C@@H]2C1	30.1% (inactive)
CCOC(=O)N1CC1	92.5% (inactive)
